Sampled rows, rich in hits. Any-hit rate of the full collection: about 2%.
Fam108B inh: Fam108B inhibition, counter-screen for RBBP9 inhibitors | recombinant Fam108B, FP-Rh probe fluorescence polarization | 300,000 tested, 0.33% active | AID 1947 | inhibition, % at 9.51 µM;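 active = inhibition above the screen mean inhibition plus 3 SD, computed separately per campaign, cut at about 18% in these data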;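 also: inhibitors lower polarization as less probe binds the enzyme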
LYPLA2 inh: blocks human lysophospholipase 2, a PME1 counter-screen; O95372; recombinant LYPLA2, FP-Rh probe fluorescence polarization; inhibition, % at 5.9 µM; 320,000 tested, 0.38% active; AID 2177;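 active = inhibition above the screen-wide mean plus 3 SD, limit set per campaign, cut at about 26% in these data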
LYPLA1 inh: LYPLA1 (human) inhibition in PME1 counter-screen | recombinant LYPLA1, FP-Rh probe fluorescence polarization | inhibition, % at 5.9 µM | 320,000 tested, 0.16% active | AID 2174;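 active = inhibition above the mean of all tested compounds plus 3 SD, set per campaign, cut at about 14% in these data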;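 also: inhibitors block serine hydrolase probe labeling of LYPLA1 so polarization falls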
Target sequence (O75608 whole entry, looked up): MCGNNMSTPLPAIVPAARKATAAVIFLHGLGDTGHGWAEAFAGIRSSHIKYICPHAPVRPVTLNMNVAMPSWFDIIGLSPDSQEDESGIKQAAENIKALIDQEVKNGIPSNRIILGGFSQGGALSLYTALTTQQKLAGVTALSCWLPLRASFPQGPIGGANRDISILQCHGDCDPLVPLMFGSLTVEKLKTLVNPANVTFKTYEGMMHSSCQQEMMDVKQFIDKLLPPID
PREPL inh: inhibits the human prolyl oligopeptidase-like enzyme. recombinant PREPL, fluorescence polarization activity-based probe. inhibition, % at 5.96 µM. 320,000 tested, 0.68% active. AID 2751
GSTO1 counter: GSTO1 inhibition, counter-screen for RBBP9 inhibitors | P78417 | recombinant GSTO1, activity-based probe fluorescence polarization | inhibition, % at 5.96 µM | 300,000 tested, 1.1% active | AID 1974;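 active = inhibition above the campaign mean inhibition plus 3 SD, cut at about 35% in these data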
PME-1 inh: blocks human protein phosphatase methylesterase 1. Q9Y570. recombinant PME-1, FP-Rh probe fluorescence polarization. inhibition, % at 5.9 µM. 320,000 tested, 0.53% active. AID 2130;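 active = inhibition above the campaign mean of all compounds plus 3 SD, cut at about 26% in these data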;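 also: competitive labeling of PME-1 active site by serine hydrolase directed probe; inhibitors block probe labeling so polarization falls and inhibition rises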
Target sequence (Q9Y570 whole entry, looked up): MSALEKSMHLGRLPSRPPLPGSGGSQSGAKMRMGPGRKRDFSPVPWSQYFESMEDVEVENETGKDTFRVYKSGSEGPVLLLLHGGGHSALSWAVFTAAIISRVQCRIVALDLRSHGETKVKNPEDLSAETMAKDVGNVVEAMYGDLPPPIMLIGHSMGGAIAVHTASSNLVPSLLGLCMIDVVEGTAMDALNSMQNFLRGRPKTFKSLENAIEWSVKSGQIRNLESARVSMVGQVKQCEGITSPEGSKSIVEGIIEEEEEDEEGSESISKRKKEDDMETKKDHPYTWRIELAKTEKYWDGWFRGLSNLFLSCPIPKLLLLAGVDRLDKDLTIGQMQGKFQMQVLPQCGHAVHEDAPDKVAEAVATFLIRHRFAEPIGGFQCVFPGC
GSTO1 inh conf: GSTO1 (human) inhibition, confirmation | shares compounds with GSTO1 counter | 2,400 tested, 54% active | recombinant GSTO1, probe fluorescence polarization | inhibition, % at 5.96 µM | AID 2176;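 active = inhibition above the primary screen's cutoff, its mean inhibition plus 3 SD, cut at about 35% in these data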;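 also: loss of polarization as inhibitors block binding of rhodamine sulfonate ester activity probe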
LYPLA1 conf: LYPLA1 (human) inhibition, confirmation counter-screen. shares compounds with LYPLA1 inh. recombinant LYPLA1, FP-Rh probe fluorescence polarization. inhibition, % at 5.9 µM. 480 tested, 69% active. AID 2233;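 active = mean inhibition across replicates above the hit cutoff set in the primary screen, cut at about 15% in these data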;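 also: loss of FP-Rh probe labeling of LYPLA1 seen as lower polarization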
LYPLA2 conf: counter-screen for PME1 inhibitors: confirmation of human LYPLA2 inhibitors. shares compounds with LYPLA2 inh. recombinant LYPLA2, FP-Rh probe fluorescence polarization. inhibition, % at 5.9 µM. 1,100 tested, 72% active. AID 2232;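 active = mean inhibition across replicates above the hit cutoff set in the primary screen, cut at about 26% in these data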;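 also: blocked labeling of the enzyme by serine hydrolase FP-Rh probe lowers polarization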
LYPLA2 ABPP: blocks human acyl-protein thioesterase 2 in gel ABPP. shares compounds with LYPLA2 inh. inhibition, % at 20 µM. 150 tested, 30% active. rhLYPLA2 in mouse brain proteome, gel ABPP FP-Rh;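 active = inhibition of LYPLA2 enzyme probe labeling above about 50%, limit read from the data; inactive = inhibition below that limit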;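 also: loss of FP-Rh probe labeling of the LYPLA2 gel band measured as band density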
PREPL confirm: confirmation of human PREPL enzyme inhibitors; shares compounds with PREPL inh; recombinant PREPL, fluorescence polarization activity probe; inhibition, % at 5.96 µM; 2,000 tested, 67% active; AID 2803
Of the large screens only hits and unclear results are named; the others gave an inactive call (follow-up assays come after a bar, where shown). Rule as the data show it, unless noted: active = inhibition above about 43%; inactive = the rest.

O=C1NC(=O)C(=Cc2ccc(-c3ccc(F)cc3O)o2)C(=O)N1	none
[O-]c1ccccc1-[n+]1c(-c2ccccc2)cc(-c2ccccc2)cc1-c1ccccc1	PREPL inh 45 | PREPL confirm 54
COC(=O)C1=C(c2ccc(OC(F)(F)F)cc2)C[C@@H]2CC[C@H]1N2C(=O)NC(C)C	none (no result: Fam108B inh, GSTO1 counter)
Cc1ccc(N)c(N)c1	none (no result: Fam108B inh, GSTO1 counter)
C=CCN1C(=O)c2ccccc2Sc2ccc(C(=O)N3CCC4(CC3)OCCO4)cc21	none
Cc1ccc(N)cc1N	PREPL inh 54 (no result: Fam108B inh, GSTO1 counter) | PREPL confirm inactive
Cc1nc2cc(C(F)(F)F)ccc2n1C1CCN(Cc2nnnn2Cc2cccs2)CC1	LYPLA2 inh 27 | LYPLA2 conf inactive
Cc1cccc(N=Nc2ccc(N(C)C)cc2)c1	none
CCCC[C@@H](C)C[C@@H](C)C(=O)N(C)[C@@H](CC(C)C)C(=O)N[C@H](C(=O)N(C)[C@H](C(=O)N1C[C@@H](O)C[C@H]1C(=O)N1C(=O)C=C[C@@H]1C)C(C)C)C(C)OC(C)=O (stereo not given in full)	PREPL inh 50 (no result: Fam108B inh, LYPLA2 inh, LYPLA1 inh, GSTO1 counter, PME-1 inh) | PREPL confirm 48
Cc1ccc(-c2cc(-c3ccc(C)cc3)[n+](-c3ccc(C(=O)O)cc3)c(-c3ccc(C)cc3)c2)cc1	none
COc1cc(OC)c2c(c1)O[C@@H](c1ccc(OC)c(OC)c1)[C@H](O)C2	none
Cc1cc(OCC(=O)N2C[C@H]3C[C@@H](C2)c2cccc(=O)n2C3)c2c(C)cc(=O)oc2c1	none
COc1ccc(OCC(=O)N2CCN(Cc3nc4cc([N+](=O)[O-])ccc4n3C)CC2)cc1	none
O=C(O)CC1OCC=C2CN3CCC45C6=CC(=O)C(=O)C([N+](=O)[O-])=C6NC4C1C2CC35 (stereo not given)	GSTO1 counter 79 | GSTO1 inh conf 82
Cc1ccccc1-[n+]1c(-c2ccccc2)cc(-c2ccccc2)cc1-c1ccccc1	none
Clc1ccc(C(c2ccc(Cl)cc2)n2cc[n+](CC(OCc3ccc(Cl)cc3Cl)c3ccc(Cl)cc3Cl)c2)cc1 (stereo not given)	LYPLA2 inh 32, LYPLA1 inh 22 | LYPLA1 conf 52 | LYPLA2 conf 43
O=C(COc1ccccc1)N1CCN(CCN2C(=O)c3cccc4cccc(c34)C2=O)CC1	none
C1=CC(Cc2cncs2)c2ccccc21 (stereo not given)	none (no result: Fam108B inh, GSTO1 counter)
CCN1CC2(COC(=O)c3ccccc3N)CCC(OC)C34C5CC6C(OC)CC(O)(C5C6OC)C(O)(C(OC)C23)C14 (stereo not given)	PREPL inh 45 | PREPL confirm 45
CCN1C[C@]2(COC)CC[C@H](OC)[C@@]34C5C[C@H]6C(=O)C5[C@](O)(C[C@H]6OC)[C@@](O)(C(OC)C23)[C@@H]14 (stereo not given in full)	none
Cc1ccc(C[n+]2c(-c3ccc(C)cc3)cc(-c3ccc(C)cc3)cc2-c2ccc(C)cc2)cc1	PREPL inh 55 | PREPL confirm 52
Oc1ccccc1-[n+]1c(-c2ccccc2)cc(-c2ccccc2)cc1-c1ccccc1	none
CCN1C[C@]2(COC(=O)c3ccccc3N)CC[C@H](OC)C34[C@@H]5C[C@H]6[C@H](OC)[C@@H]5[C@](O)(C[C@@H]6OC)[C@@](O)([C@H]13)[C@@H](OC)[C@@H]42	PREPL inh 53 | PREPL confirm 46
CC(C)(C)C(=O)O[C@H]1CC[C@@]2(C)C(=CC(=O)C3C2CC[C@]2(C)C(=O)[C@@H](F)CC32)C1 (stereo not given in full)	none (no result: Fam108B inh, LYPLA2 inh, LYPLA1 inh, GSTO1 counter, PME-1 inh)
CCN(C(=O)COC(=O)c1cn(C)c2ccccc12)c1ccc(F)cc1	none (no result: Fam108B inh, GSTO1 counter)
COc1ccc2[nH]c(C)c(CCNCc3cn(C)c4ccccc34)c2c1	PREPL inh 70 (no result: Fam108B inh, GSTO1 counter) | PREPL confirm 54
O=C(COc1ccccc1F)N1CCN(CCN2C(=O)c3cccc4cccc(c34)C2=O)CC1	LYPLA2 inh 38 | LYPLA2 conf 35
CCOC(=O)c1c(NS(=O)(=O)c2ccccc2)n(CCCOC)c2nc3ccccc3nc12	LYPLA2 inh 96, LYPLA1 inh 83, PREPL inh 46, GSTO1 counter 93, PME-1 inh 33 | GSTO1 inh conf 59 | LYPLA1 conf inactive | LYPLA2 conf inactive | PREPL confirm inactive
CCOc1cc2c(cc1OCC)-n1cccc1C(c1ccc(OC(F)F)cc1)NC2 (stereo not given)	none
ClC1=C(Cl)C2(Cl)C3C(Cl)C=CC3C1(Cl)C2(Cl)Cl (stereo not given)	none (no result: Fam108B inh, GSTO1 counter)
Brc1ccc(-[n+]2c(-c3ccccc3)cc(-c3ccccc3)cc2-c2ccccc2)cc1	PREPL inh 56 | PREPL confirm 56
O=C(COc1ccc(Cl)cc1Cl)N1CCN(C/C=C/c2ccccc2)CC1	LYPLA2 inh 76 | LYPLA2 conf 78 | LYPLA2 ABPP 56
C=C(C)Cn1c(=O)n(CC2CS2)c2ccccc21 (stereo not given)	GSTO1 counter 50 | GSTO1 inh conf 46
O=C(c1ccc2c(c1)N(Cc1ccccc1)CCS2)N1CCC2(CC1)OCCO2	PREPL inh 58 | PREPL confirm 55
Oc1c(Br)cc(Br)cc1Br	none (no result: Fam108B inh, GSTO1 counter)
[Cl][Pt+2][Cl].[NH-]C1CCCCC1[NH-] (stereo not given)	none
COC(=O)C1=C(c2cccc(C#N)c2)C[C@@H]2CC[C@H]1N2C(=O)NC(C)C	none (no result: Fam108B inh, GSTO1 counter)
Oc1c(Br)c(Br)c(Br)c(Br)c1Br	LYPLA2 inh 56, LYPLA1 inh 25, PME-1 inh 75 (no result: Fam108B inh, GSTO1 counter) | LYPLA1 conf 30 | LYPLA2 conf 58
O=C(COc1ccc(Cl)cc1)N1CCN(Cc2ccc([N+](=O)[O-])cc2)CC1	LYPLA2 inh 57 | LYPLA2 conf 61 | LYPLA2 ABPP inactive
Cc1[nH]c2ccccc2c1CCNCc1cccnc1	none
O=C(Cn1c(=O)n(CC2CS2)c2ccccc21)N1CCCCCC1 (stereo not given)	none
